What was measured:
Experiment in all cases: DAPPL (digital affinity profiling via proximity ligation, sequencing); 10 mM Tris-HCl pH 7.5, 50 mM NaCl, 1 mM DTT, 4% glycerol, room temperature, 30 min; GST-TFs on glutathione beads, 16-mer random dsDNA library, 0.1% formaldehyde crosslink after washing; high values mean tight binding
Settings in all cases: protein: recombinant; tags: N-terminal GST; dsDNA, one strand shown
ERF = target: T1, ERF (Homo sapiens, UniProt P50548 1-548)
T1 sequence: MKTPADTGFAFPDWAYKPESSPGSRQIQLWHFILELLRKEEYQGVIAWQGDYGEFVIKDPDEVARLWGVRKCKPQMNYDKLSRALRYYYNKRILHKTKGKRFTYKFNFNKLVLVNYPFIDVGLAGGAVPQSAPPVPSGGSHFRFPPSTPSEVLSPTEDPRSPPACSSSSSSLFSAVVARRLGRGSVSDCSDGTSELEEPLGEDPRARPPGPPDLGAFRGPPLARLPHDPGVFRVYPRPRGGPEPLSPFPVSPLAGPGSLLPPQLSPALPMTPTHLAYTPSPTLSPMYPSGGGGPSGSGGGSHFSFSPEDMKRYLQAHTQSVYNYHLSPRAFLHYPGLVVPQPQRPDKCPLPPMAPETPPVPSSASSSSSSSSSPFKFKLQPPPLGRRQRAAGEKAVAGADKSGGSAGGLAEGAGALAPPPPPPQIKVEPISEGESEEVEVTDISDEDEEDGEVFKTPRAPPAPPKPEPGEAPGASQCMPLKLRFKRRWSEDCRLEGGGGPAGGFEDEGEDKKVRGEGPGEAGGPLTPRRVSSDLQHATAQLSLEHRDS
In short: (§1)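 Yeast served to express human transcription factors as GST fusions, which were then captured on glutathione beads and labelled with DNA barcodes. Pooled with a tag-only sample, they were incubated with 200 nmole of a 16-mer random double-stranded DNA library for 30 min at room temperature in Tris/NaCl/DTT/glycerol buffer, washed, crosslinked with 0.1% formaldehyde, ligated by proximity, amplified by PCR and sequenced. Dividing each hexamer's read frequency for a factor by its frequency for the tag-only sample gives the binding signal.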

ETV3L = target: T2, ETV3L (Homo sapiens, UniProt Q6ZN32 1-361)
T2 sequence: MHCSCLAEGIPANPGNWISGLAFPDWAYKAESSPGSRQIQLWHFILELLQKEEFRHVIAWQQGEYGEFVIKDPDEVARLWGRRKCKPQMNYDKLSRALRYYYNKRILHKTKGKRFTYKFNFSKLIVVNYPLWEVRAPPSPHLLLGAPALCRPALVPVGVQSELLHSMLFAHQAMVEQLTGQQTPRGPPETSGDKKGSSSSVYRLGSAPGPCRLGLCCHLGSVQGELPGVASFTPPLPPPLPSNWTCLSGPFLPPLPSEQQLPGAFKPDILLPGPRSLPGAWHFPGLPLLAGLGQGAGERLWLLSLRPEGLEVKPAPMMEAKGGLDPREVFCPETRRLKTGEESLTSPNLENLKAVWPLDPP
In short: as §1

ETS2 = target: T3, ETS2 (Homo sapiens, UniProt P15036 1-469)
T3 sequence: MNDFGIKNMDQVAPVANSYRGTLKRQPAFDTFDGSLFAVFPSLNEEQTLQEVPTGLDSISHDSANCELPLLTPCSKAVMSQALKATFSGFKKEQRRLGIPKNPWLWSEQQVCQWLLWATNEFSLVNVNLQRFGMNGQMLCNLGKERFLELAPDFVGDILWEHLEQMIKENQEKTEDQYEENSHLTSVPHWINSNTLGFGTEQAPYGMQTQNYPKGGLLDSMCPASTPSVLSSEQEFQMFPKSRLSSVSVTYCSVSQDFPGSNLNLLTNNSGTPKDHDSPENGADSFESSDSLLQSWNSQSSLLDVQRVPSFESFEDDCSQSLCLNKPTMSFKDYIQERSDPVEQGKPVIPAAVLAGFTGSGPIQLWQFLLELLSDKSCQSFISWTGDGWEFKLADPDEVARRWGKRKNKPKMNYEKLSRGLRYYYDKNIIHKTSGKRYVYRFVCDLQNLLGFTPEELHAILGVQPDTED
In short: as §1

SPDEF = target: T4, SPDEF (Homo sapiens, UniProt O95238 1-335)
T4 sequence: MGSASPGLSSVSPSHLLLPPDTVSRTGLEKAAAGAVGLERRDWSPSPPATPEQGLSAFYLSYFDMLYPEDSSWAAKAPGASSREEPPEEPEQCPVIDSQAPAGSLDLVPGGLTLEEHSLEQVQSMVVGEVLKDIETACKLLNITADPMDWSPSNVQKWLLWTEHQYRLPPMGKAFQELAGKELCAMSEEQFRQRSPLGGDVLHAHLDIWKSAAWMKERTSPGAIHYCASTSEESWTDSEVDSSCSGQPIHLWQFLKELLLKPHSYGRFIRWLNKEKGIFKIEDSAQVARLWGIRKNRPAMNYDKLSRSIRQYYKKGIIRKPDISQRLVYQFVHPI
In short: as §1

ETV7 = target: T5, ETV7 (Homo sapiens, UniProt Q9Y603 1-341)
T5 sequence: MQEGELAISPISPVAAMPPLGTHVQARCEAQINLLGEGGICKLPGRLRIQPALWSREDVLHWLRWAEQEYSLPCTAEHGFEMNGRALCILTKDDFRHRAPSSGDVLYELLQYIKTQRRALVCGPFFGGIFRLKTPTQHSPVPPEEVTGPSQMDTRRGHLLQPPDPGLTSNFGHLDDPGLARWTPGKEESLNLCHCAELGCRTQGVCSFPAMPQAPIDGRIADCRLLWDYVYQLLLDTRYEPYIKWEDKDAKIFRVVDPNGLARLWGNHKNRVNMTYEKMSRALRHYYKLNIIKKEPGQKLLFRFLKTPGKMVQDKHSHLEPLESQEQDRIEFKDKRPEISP
In short: as §1

ELF5 = target: T6, ELF5 (Homo sapiens, UniProt Q9UKW6-2 1-255)
T6 sequence: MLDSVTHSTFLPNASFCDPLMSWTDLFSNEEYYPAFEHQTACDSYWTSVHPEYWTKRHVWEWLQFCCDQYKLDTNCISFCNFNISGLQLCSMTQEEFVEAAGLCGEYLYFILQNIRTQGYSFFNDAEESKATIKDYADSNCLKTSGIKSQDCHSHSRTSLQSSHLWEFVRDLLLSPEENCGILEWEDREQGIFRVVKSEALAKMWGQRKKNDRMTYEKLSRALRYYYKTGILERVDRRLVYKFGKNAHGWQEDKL
In short: as §1

ETV3 = target: T7, ETV3 (Homo sapiens, UniProt P41162-2 1-143)
T7 sequence: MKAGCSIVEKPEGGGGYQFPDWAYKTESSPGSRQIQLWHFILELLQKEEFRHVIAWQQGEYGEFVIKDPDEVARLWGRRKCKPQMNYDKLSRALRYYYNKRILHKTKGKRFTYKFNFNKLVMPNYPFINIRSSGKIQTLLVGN
In short: as §1

ETV6 = ETV6 (Homo sapiens, UniProt P41212 1-452)
Chain of ETV6 (P41212 whole entry): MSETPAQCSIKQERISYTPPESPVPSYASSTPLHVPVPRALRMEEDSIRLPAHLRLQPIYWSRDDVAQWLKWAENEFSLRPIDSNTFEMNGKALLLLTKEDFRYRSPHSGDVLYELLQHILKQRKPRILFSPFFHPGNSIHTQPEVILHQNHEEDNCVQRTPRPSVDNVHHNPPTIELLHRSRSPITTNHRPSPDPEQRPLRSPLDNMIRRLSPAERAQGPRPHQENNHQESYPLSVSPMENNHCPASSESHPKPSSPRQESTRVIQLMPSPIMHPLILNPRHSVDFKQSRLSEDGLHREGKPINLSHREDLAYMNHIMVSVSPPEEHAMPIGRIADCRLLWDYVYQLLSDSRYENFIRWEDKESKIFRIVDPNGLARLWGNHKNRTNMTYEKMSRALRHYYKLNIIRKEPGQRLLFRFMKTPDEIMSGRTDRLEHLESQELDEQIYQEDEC
In short: as §1

Sequence	binding signal (ERF)	binding signal (ETV3L)	binding signal (ETS2)	binding signal (SPDEF)	binding signal (ETV7)	binding signal (ELF5)	binding signal (ETV3)	binding signal (ETV6)
GAATAC	1.11 fold enrichment (6-mer frequency, TF over GST control)	1.01 fold enrichment (6-mer frequency, TF over GST control)	1.02 fold enrichment (6-mer frequency, TF over GST control)	1 fold enrichment (6-mer frequency, TF over GST control)	1.01 fold enrichment (6-mer frequency, TF over GST control)	1.03 fold enrichment (6-mer frequency, TF over GST control)	1.07 fold enrichment (6-mer frequency, TF over GST control)	1.03 fold enrichment (6-mer frequency, TF over GST control)
CCGCGC	1.23 fold enrichment (6-mer frequency, TF over GST control)	1.08 fold enrichment (6-mer frequency, TF over GST control)	1.21 fold enrichment (6-mer frequency, TF over GST control)	1.17 fold enrichment (6-mer frequency, TF over GST control)	1.06 fold enrichment (6-mer frequency, TF over GST control)	1.18 fold enrichment (6-mer frequency, TF over GST control)	1.19 fold enrichment (6-mer frequency, TF over GST control)	1.15 fold enrichment (6-mer frequency, TF over GST control)
CCTTGT	1.29 fold enrichment (6-mer frequency, TF over GST control)	1.05 fold enrichment (6-mer frequency, TF over GST control)	1.26 fold enrichment (6-mer frequency, TF over GST control)	1.37 fold enrichment (6-mer frequency, TF over GST control)	1.19 fold enrichment (6-mer frequency, TF over GST control)	1.52 fold enrichment (6-mer frequency, TF over GST control)	1.31 fold enrichment (6-mer frequency, TF over GST control)	1.06 fold enrichment (6-mer frequency, TF over GST control)
CGACCT	1.47 fold enrichment (6-mer frequency, TF over GST control)	1.75 fold enrichment (6-mer frequency, TF over GST control)	1.41 fold enrichment (6-mer frequency, TF over GST control)	1.44 fold enrichment (6-mer frequency, TF over GST control)	1.54 fold enrichment (6-mer frequency, TF over GST control)	1.58 fold enrichment (6-mer frequency, TF over GST control)	1.53 fold enrichment (6-mer frequency, TF over GST control)	1.5 fold enrichment (6-mer frequency, TF over GST control)
TAGCAT	1.09 fold enrichment (6-mer frequency, TF over GST control)	1.14 fold enrichment (6-mer frequency, TF over GST control)	1.11 fold enrichment (6-mer frequency, TF over GST control)	1.21 fold enrichment (6-mer frequency, TF over GST control)	1.11 fold enrichment (6-mer frequency, TF over GST control)	1.01 fold enrichment (6-mer frequency, TF over GST control)	1.16 fold enrichment (6-mer frequency, TF over GST control)	1.15 fold enrichment (6-mer frequency, TF over GST control)
CGTCCT	1.41 fold enrichment (6-mer frequency, TF over GST control)	1.31 fold enrichment (6-mer frequency, TF over GST control)	1.28 fold enrichment (6-mer frequency, TF over GST control)	1.56 fold enrichment (6-mer frequency, TF over GST control)	1.45 fold enrichment (6-mer frequency, TF over GST control)	1.56 fold enrichment (6-mer frequency, TF over GST control)	1.53 fold enrichment (6-mer frequency, TF over GST control)	1.47 fold enrichment (6-mer frequency, TF over GST control)
GTGTTT	1.12 fold enrichment (6-mer frequency, TF over GST control)	1.18 fold enrichment (6-mer frequency, TF over GST control)	1.19 fold enrichment (6-mer frequency, TF over GST control)	1.22 fold enrichment (6-mer frequency, TF over GST control)	1.2 fold enrichment (6-mer frequency, TF over GST control)	1.23 fold enrichment (6-mer frequency, TF over GST control)	1.15 fold enrichment (6-mer frequency, TF over GST control)	1.2 fold enrichment (6-mer frequency, TF over GST control)
GAAACT	1.03 fold enrichment (6-mer frequency, TF over GST control)	1.22 fold enrichment (6-mer frequency, TF over GST control)	1.22 fold enrichment (6-mer frequency, TF over GST control)	1.13 fold enrichment (6-mer frequency, TF over GST control)	1.31 fold enrichment (6-mer frequency, TF over GST control)	1.28 fold enrichment (6-mer frequency, TF over GST control)	1.16 fold enrichment (6-mer frequency, TF over GST control)	1.2 fold enrichment (6-mer frequency, TF over GST control)
GGAAAT	2.42 fold enrichment (6-mer frequency, TF over GST control)	2.66 fold enrichment (6-mer frequency, TF over GST control)	2.75 fold enrichment (6-mer frequency, TF over GST control)	2.56 fold enrichment (6-mer frequency, TF over GST control)	2.56 fold enrichment (6-mer frequency, TF over GST control)	3.68 fold enrichment (6-mer frequency, TF over GST control)	2.88 fold enrichment (6-mer frequency, TF over GST control)	3.32 fold enrichment (6-mer frequency, TF over GST control)

— publication PMC7862700, “An all-to-all approach to the identification of sequence-specific readers for epigenetic DNA modifications on cytosine”
